Molecules are shown by their SMILES. Several values for one entry are separate records, joined by “and”; a condition that tells them apart may be missing. Identical values can stand only once. More than one record can exist for a structure, and the calls need not agree. Activity calls are given as the source filed them. Rule for the calls: active = hit-call score of the fitted dose curve at least 0.9, where 1 is the maximum; inactive = score below 0.9.

A word on the AC50: it is the concentration giving half of the maximal activity seen.

Read-out in assay [1]: Macrophage colony-stimulating factor (MCSF), CSF1 (gene 1435)
As to the kind of experiment: BSK_hDFCGF_MCSF: BioMAP Diversity Plus: hDFCGF Assay for Macrophage colony-stimulating factor (MCSF) Biomarker Activity (AID 2283060). The conditions noted are these: primary human foreskin fibroblasts; actives raise or lower the signal. The procedure, abridged:
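fibroblasts (human foreskin, primary), 24 h post-dose; M-CSF by ELISA; bidirectional fit, DMSO = baseline.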

Assay [2] is described as follows: BSK_hDFCGF_SRB: Viability Assessment in the BioMAP Diversity Plus: hDFCGF Assay (AID 2283061).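 Note: cells exposed to compound for 24 h before the read.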 The following applies: primary human foreskin fibroblasts. In short, it runs like this: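 SRB-based viability read on primary human skin fibroblasts at 24 h: TCA fixation, 0.1% dye, 560 nm. Gain or loss of signal is fitted against the DMSO negative control.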
Read-out in assay [3]: TIMP metallopeptidase inhibitor 1 (TIMP1), TIMP1 (gene 7076)
Nature of the assay: BSK_hDFCGF_TIMP1: BioMAP Diversity Plus: hDFCGF Assay for TIMP metallopeptidase inhibitor 1 (TIMP1) Biomarker Activity (AID 2283062). The following applies: primary human foreskin fibroblasts; actives raise or lower the signal. In short, it runs like this: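 Bidirectional curve fitting against DMSO baseline yielded this endpoint, based on ELISA detection of TIMP-1 in primary human foreskin fibroblasts exposed to compound for 24 h.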

Read-out in assay [4]: Monokine induced gamma interferon (MIG), CXCL9 (gene 4283)
Nature of the assay: BSK_hDFCGF_MIG: BioMAP Diversity Plus: hDFCGF Assay for Monokine induced gamma interferon (MIG) Biomarker Activity (AID 2283063). The conditions noted are these: primary human foreskin fibroblasts; actives raise or lower the signal. In short, it runs like this:
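Endpoint derived by bidirectional fitting relative to DMSO; MIG quantified via ELISA in primary human foreskin fibroblasts harvested 24 h after dosing.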

Read-out in assay [5]: Matrix Metallopeptidase 1 (MMP1), MMP1 (gene 4312)
As to the kind of experiment: BSK_hDFCGF_MMP1: BioMAP Diversity Plus: hDFCGF Assay for Matrix Metallopeptidase 1 (MMP1) Biomarker Activity (AID 2283064). The conditions noted are these: primary human foreskin fibroblasts; actives raise or lower the signal. The procedure, abridged:
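MMP1 levels quantified by ELISA 24 h after dosing human dermal fibroblast cultures, with parallel SRB total-protein staining for overt cytotoxicity. Data fitted in both directions against DMSO baseline.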

Read-out in assay [6]: Vascular cell adhesion molecule 1 (VCAM1), VCAM1 (gene 7412)
As to the kind of experiment: BSK_hDFCGF_VCAM1: BioMAP Diversity Plus: hDFCGF Assay for Vascular cell adhesion molecule 1 (VCAM1) Biomarker Activity (AID 2283065).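 For AC50: VCAM-1 protein level quantified by ELISA after 24 h chemical exposure.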 The following applies: primary human foreskin fibroblasts; actives raise or lower the signal. In short, it runs like this:
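Measured after 24 h chemical treatment of primary human skin fibroblasts, VCAM-1 was detected by ELISA and concentration-response analysed in both directions versus DMSO vehicle.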

Read-out in assay [7]: Plasminogen activator inhibitor-1 (PAI1), SERPINE1 (gene 5054)
As to the kind of experiment: BSK_hDFCGF_PAI1: BioMAP Diversity Plus: hDFCGF Assay for Plasminogen activator inhibitor-1 (PAI1) Biomarker Activity (AID 2283066). The conditions noted are these: primary human foreskin fibroblasts; actives raise or lower the signal. In short, it runs like this: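 PAI-1 levels in human dermal foreskin fibroblasts were quantified by ELISA 24 h after dosing, with gain or loss analysed against DMSO. Overt cytotoxicity was checked by sulforhodamine B total-protein staining in parallel cultures.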

Read-out in assay [8]: Intercellular Adhesion Molecule 1 (ICAM1), ICAM1 (gene 3383)
Nature of the assay: BSK_KF3CT_ICAM1: BioMAP Diversity Plus: KF3CT Assay for Intercellular Adhesion Molecule 1 (ICAM1) Biomarker Activity (AID 2283067). The following applies: primary human keratinocytes with fibroblasts; actives raise or lower the signal. In short, it runs like this:
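Bidirectional curve fitting against a DMSO baseline was applied to ICAM-1 ELISA signal from primary human skin co-cultures harvested 24 h after treatment, with SRB staining of parallel wells for overt cytotoxicity.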

Read-out in assay [9]: Interferon-gamma inducible Protein 10 (IP10), CXCL10 (gene 3627)
Nature of the assay: BSK_KF3CT_IP10: BioMAP Diversity Plus: KF3CT Assay for Interferon-gamma inducible Protein 10 (IP10) Biomarker Activity (AID 2283068). The following applies: primary human keratinocytes with fibroblasts; actives raise or lower the signal. The procedure, abridged:
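ELISA read-out of IP-10 after 24 h chemical dosing of human skin primary co-culture (keratinocytes, foreskin fibroblasts). Gain or loss of signal relative to DMSO, bidirectional curve fit.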

The nature of assay [10]: BSK_KF3CT_SRB: Viability Assessment in the BioMAP Diversity Plus: KF3CT Assay (AID 2283069).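 Note: read 24 h after compound addition.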 The following applies: primary human keratinocytes with fibroblasts. The procedure, abridged:
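Cytotoxicity was gauged by SRB staining (0.1% SRB, 10% TCA fixation, 560 nm) of parallel cultures at 24 h. The cells were primary human skin keratinocytes co-cultured with fibroblasts, and activity was fitted in both directions against DMSO.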

Read-out in assay [11]: Interleukin-1 alpha (IL1a), IL1A (gene 3552)
Nature of the assay: BSK_KF3CT_IL1a: BioMAP Diversity Plus: KF3CT Assay for Interleukin-1 alpha (IL1a) Biomarker Activity (AID 2283070). The following applies: primary human keratinocytes with fibroblasts; actives raise or lower the signal. In short, it runs like this:
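IL-1a was detected by ELISA 24 h after chemical treatment of a co-culture of human skin keratinocytes and foreskin fibroblasts. Gain or loss of signal was fitted against the DMSO baseline.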

Read-out in assay [12]: TIMP metallopeptidase inhibitor 2 (TIMP2), TIMP2 (gene 7077)
Nature of the assay: BSK_KF3CT_TIMP2: BioMAP Diversity Plus: KF3CT Assay for TIMP metallopeptidase inhibitor 2 (TIMP2) Biomarker Activity (AID 2283071). The following applies: primary human keratinocytes with fibroblasts; actives raise or lower the signal. In short, it runs like this: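 TIMP-2 measured by ELISA at 24 h in human keratinocyte/fibroblast primary co-cultures exposed to chemicals. Both increases and decreases were fitted against DMSO. Parallel cultures were stained with SRB for total protein as an overt-cytotoxicity check.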

Read-out in assay [13]: Transforming growth factor beta 1 (TGFb1), TGFB1 (gene 7040)
Nature of the assay: BSK_KF3CT_TGFb1: BioMAP Diversity Plus: KF3CT Assay for Transforming growth factor beta 1 (TGFb1) Biomarker Activity (AID 2283072). The following applies: primary human keratinocytes with fibroblasts; actives raise or lower the signal. The procedure, abridged: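 ELISA quantifies TGF-b1 at 24 h post-dose in a primary human skin co-culture of keratinocytes and fibroblasts, with gain or loss judged against DMSO. Parallel SRB total-protein staining flags overt cytotoxicity.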

Read-out in assay [14]: C-C motif chemokine 2 (Homo sapiens) (UniProt P13500)
Nature of the assay: BSK_KF3CT_MCP1: BioMAP Diversity Plus: KF3CT Assay for Monocyte Chemoattractant Protein 1 (MCP1/CCL2) Biomarker Activity (AID 2283073). The conditions noted are these: primary human keratinocytes with fibroblasts; actives raise or lower the signal. The procedure, abridged: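 Biomarker MCP-1 is measured by ELISA in primary human keratinocytes co-cultured with foreskin fibroblasts, 24 h after chemical treatment; DMSO serves as the negative control and activity baseline.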

Read-out in assay [15]: Matrix Metallopeptidase 9 (MMP9), MMP9 (gene 4318)
As to the kind of experiment: BSK_KF3CT_MMP9: BioMAP Diversity Plus: KF3CT Assay for Matrix Metallopeptidase 9 (MMP9) Biomarker Activity (AID 2283074). The following applies: primary human keratinocytes with fibroblasts; actives raise or lower the signal. The procedure, abridged: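 MMP-9 quantified by ELISA after 24 h chemical treatment of primary human skin keratinocyte/fibroblast co-cultures; gain or loss fitted against DMSO, with parallel SRB staining (0.1% SRB, 560 nm) for overt cytotoxicity.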

Read-out in assay [16]: urokinase plasminogen activator (uPA), PLAU (gene 5328)
Nature of the assay: BSK_KF3CT_uPA: BioMAP Diversity Plus: KF3CT Assay for urokinase plasminogen activator (uPA) Biomarker Activity (AID 2283075). The conditions noted are these: primary human keratinocytes with fibroblasts; actives raise or lower the signal. In short, it runs like this:
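ELISA read-out of uPA 24 h after dosing human skin keratinocytes co-cultured with foreskin fibroblasts. Signal change fitted both ways relative to DMSO; sulforhodamine B on parallel cultures marks overt cytotoxicity.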

Read-out in the next assay: CD40, CD40 (gene 958)
As to the kind of experiment: BSK_LPS_CD40: BioMAP Diversity Plus: LPS Assay for CD40 Biomarker Activity (AID 2283076). The conditions noted are these: primary human HUVEC with PBMC; actives raise or lower the signal. The procedure, abridged:
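Using a multiplexed primary human co-culture (umbilical vein endothelium plus PBMC), CD40 was read by ELISA 24 h after dosing, with cytotoxicity tracked by sulforhodamine B staining of parallel cultures and activity fitted bidirectionally versus DMSO.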

Read-out in assay [17]: E-selectin (Homo sapiens) (UniProt P16581)
Nature of the assay: BSK_LPS_Eselectin: BioMAP Diversity Plus: LPS Assay for Eselectin Biomarker Activity (AID 2283077). The following applies: primary human HUVEC with PBMC; actives raise or lower the signal. In short, it runs like this: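 Dose chemical onto LPS-driven HUVEC/PBMC co-culture; after 24 h, run ELISA for E-selectin; fit up- and down-going responses relative to DMSO control.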

Read-out in assay [18]: Interleukin-8 (IL8), CXCL8 (gene 3576)
As to the kind of experiment: BSK_LPS_IL8: BioMAP Diversity Plus: LPS Assay for Interleukin-8 (IL8) Biomarker Activity (AID 2283078). The following applies: primary human HUVEC with PBMC; actives raise or lower the signal. In short, it runs like this:
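In this LPS system, chemical-treated human umbilical vein endothelium/PBMC co-cultures were harvested at 24 h for IL-8 ELISA.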

Assay [19] is described as follows: BSK_LPS_SRB: Viability Assessment in the BioMAP Diversity Plus: LPS Assay (AID 2283079).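 Note: total protein by sulforhodamine B absorbance as a cytotoxicity measure; measured one day after compound addition; fitted in both directions against DMSO so loss or gain of signal counts.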 The conditions noted are these: primary human HUVEC with PBMC. In short, it runs like this: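 Cytotoxicity endpoint in human endothelial–PBMC co-culture: 24 h exposure, then SRB (0.1%) staining, 560 nm read.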

E-selectin (Homo sapiens), sequence (P16581 whole entry, looked up): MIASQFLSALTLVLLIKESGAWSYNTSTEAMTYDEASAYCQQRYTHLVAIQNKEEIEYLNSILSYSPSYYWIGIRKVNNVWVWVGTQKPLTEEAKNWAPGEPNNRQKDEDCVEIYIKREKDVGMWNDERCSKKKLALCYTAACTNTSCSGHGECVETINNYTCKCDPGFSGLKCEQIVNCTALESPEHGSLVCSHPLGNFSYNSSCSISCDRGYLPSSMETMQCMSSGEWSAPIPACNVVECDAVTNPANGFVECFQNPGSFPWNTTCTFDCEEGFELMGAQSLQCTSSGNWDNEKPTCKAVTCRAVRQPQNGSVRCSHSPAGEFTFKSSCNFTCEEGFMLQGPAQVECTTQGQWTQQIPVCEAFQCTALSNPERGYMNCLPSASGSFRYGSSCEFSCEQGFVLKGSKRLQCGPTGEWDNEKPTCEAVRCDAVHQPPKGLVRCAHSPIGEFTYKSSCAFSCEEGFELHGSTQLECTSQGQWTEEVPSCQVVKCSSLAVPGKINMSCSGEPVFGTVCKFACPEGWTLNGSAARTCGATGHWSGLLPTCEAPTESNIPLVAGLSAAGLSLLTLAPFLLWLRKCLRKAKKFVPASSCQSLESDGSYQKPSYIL

Take `CCCCOCCOCCOC(=O)CCCCC(=O)OCCOCCOCCCC`: the result in assay [1], in assay [2], in assay [3], in [4], in assay [5] and in [6] was inactive. The outcome in assay [7], in assay [8], in [9], in [10], in [12] and in [13] was inactive. For the same compound, the outcome in assay [14] was “inactive”; in assay [15], “inactive”; in [16], “inactive”; in the assay with CD40, CD40 (gene 958) it was “inactive”; in [17] it was “inactive”; in assay [18], “inactive”. In addition, the outcome in [19] was inactive. In addition, the AC50 in assay [11] was 2.19 µM (active).
With `O=C(O)C(F)(OC(F)(F)C(F)(OC(F)(F)C(F)(F)C(F)(F)F)C(F)(F)F)C(F)(F)F` (configuration not stated), the outcome in assay [1], in [2], in assay [3], in [4], in [5] and in assay [6] was inactive. The result in assay [7], in assay [9], in [10], in assay [11], in assay [12] and in [14] was inactive. Moreover, the outcome in assay [15] is “inactive”; with CD40, CD40 (gene 958), “inactive”; in assay [17], “inactive”; in [18] it was “inactive”; in assay [19], “inactive”.
For the compound `CCCCCCOC(=O)c1ccccc1O`, the AC50 in [1] is 34.8 µM (active) and 35.1 µM (active); in [2], 40 µM (active) and 44.8 µM (active); in [3], 39.7 µM (active) and 31.2 µM (active); in assay [4], 18.2 µM (active) and 21.3 µM (active); in assay [5] it was 35.8 µM (active); in assay [6], 33.1 µM (active) and 35.3 µM (active). Moreover, the AC50 is 39.3 µM (active) and 39.6 µM (active) in assay [7]; 32.8 µM (active) in [14]; 41.9 µM (active) and 24.5 µM (active) in the assay with CD40, CD40 (gene 958); 38.1 µM (active) and 44.8 µM (active) in [17]; 41.9 µM (active) and 38.9 µM (active) in [18]; 43.2 µM (active) and 42.1 µM (active) in assay [19]. Further, the result in [8], in [9], in assay [10], in assay [11], in [12] and in assay [14] was inactive. In addition, the outcome in [15] was inactive.
As for `CCCCCCCOC(=O)c1ccccc1C(=O)OCCCCCCC`, the outcome in assay [1], in assay [2], in [3], in [4], in [5] and in assay [6] was inactive. For the same compound, the outcome in assay [7], in [8], in assay [9], in assay [10], in [11] and in [12] was inactive. The outcome in assay [13] is “inactive”; in assay [14], “inactive”; in assay [15] it was “inactive”; with CD40, CD40 (gene 958) it was “inactive”; in [17] it was “inactive”; in assay [18], “inactive”. In addition, the outcome in [19] was inactive.
Take `OCC(F)(F)C(F)(F)C(F)(F)C(F)(F)C(F)(F)C(F)(F)F`: the AC50 in [1] is 48.6 µM (active) and 49.4 µM (active); in [2], 45.4 µM (active); in [5], 49.3 µM (active); in assay [6], 54.6 µM (active) and 46 µM (active); in [7], 47.6 µM (active). Also, the outcome in assay [2], in assay [3], in assay [4], in [5], in [7] and in [8] was inactive. Besides, the result in assay [9], in assay [10], in [11], in [12], in assay [14] and in assay [15] was inactive. The outcome in [16] is “inactive”; with CD40, CD40 (gene 958), “inactive”; in assay [17], “inactive”; in assay [18], “inactive”; in [19] it was “inactive”.
